# Test results taken from PubChem BioAssay (EPA / NIEHS).
# Several values for one entry are separate records, joined by “and”; a condition that tells them apart may be missing. Identical values can stand only once. Activity calls are given as the source filed them. The calls were made as follows: active = hit-call score of the fitted dose curve at least 0.9, where 1 is the maximum; inactive = score below 0.9.
# Read-out: Monocyte Chemoattractant Protein-1 (MCP1), CCL2 (gene 6347)
# Assay: BSK_4H_MCP1: BioMAP Diversity Plus: 4H Assay for Monocyte Chemoattractant Protein-1 (MCP1) Biomarker Activity (AID 2283018)
# Details: primary human endothelial cells (HUVEC); actives raise or lower the signal
# Experimental: BSK_4H is a cell-based, multiplexed-readout assay that uses umbilical vein endothelium, a human vascular primary cell, with measurements taken at 24 hours after chemical dosing in a 96-well plate.BSK_4H_MCP1 is an assay component measured in the BSK_4H assay. It measures MCP-1 antibody related to regulation of gene expression using ELISA technology.Data from the assay component BSK_4H_MCP1 was analyzed into 1 assay endpoint. This assay endpoint, BSK_4H_MCP1, was analyzed with bidirectional fitting relative to DMSO as the negative control and baseline of activity. Using a type of binding reporter, gain or loss-of-signal activity can be used to understand changes in the signaling as they relate to the gene CCL2. Furthermore, this assay endpoint can be referred to as a primary readout, because this assay has produced multiple assay endpoints where this one serves a signaling function. To generalize the intended target to other relatable targets, this assay endpoint is annotated to the cytokine intended target family, where the subfamily is chemotactic factor.
# The levels of cell surface (or secreted, indicated by the prefix "s") biomarker endpoints were measured by ELISA. Overt cytotoxicity to cells in confluent adherent cultures (all systems other than the BT system) was assessed by measuring total protein levels using sulforhodamine B (SRB) staining in parallel cultures at the time of biomarker measurements, indicated as SRB endpoints. For proliferation assays for adherent cell types, individual cell types are cultured at sub-confluence and relative cell numbers quantified by SRB staining at time points optimized for each system (48 h: 3C and CASM3C systems; 72 h: BT and HDF3CGF systems; 96 h: SAg system). SRB was performed by staining cells with 0.1% SRB after fixation with 10% TCA and reading wells at 560 nm.Viability and proliferation of PBMC (T cells) was quantified by Alamar Blue reduction for the SAg and BT systems. For PBMC viability (referred to as PBMC Cytotoxicity within the assay endpoint names), cells were plated (75,000/well in a 96-well plate) and then chemical samples added for 1 h before addition of activators, SEB and TSST-1 (20 ng/mL final concentration each). Cells were incubated for 90 h. Then, Alamar Blue (20 uL/well) (Invitrogen, Cat DAL1100) was added for 6 h, and the plates were read with a fluorescence microplate reader at 546/580 nm (excitation/emission). For PBMC proliferation, cells were plated and activated as above but incubated for only 16 h prior to addition of Alamar Blue. Plates were read after 6 h.
SMILES,outcome,AC50
O=C(Oc1ccccc1)c1ccccc1C(=O)Oc1ccccc1,inactive,–
CCCCCCCCCCCC(C)=O,–,29.8 µM (active)
CCCCCCCCCCCC(=O)N(C)CC(=O)O,inactive,–
Clc1cc(Cl)c(Cl)c(Cl)c1Cl,inactive,–
CCOC(=O)C1=NN(c2ccc(Cl)cc2Cl)C(C)(C(=O)OCC)C1 (stereo not given),–,20 µM (active)
c1ccc2c(c1)[nH]c1ccccc12,inactive,–
CC/C=C\CCOC(=O)c1ccccc1O,–,10.9 µM (active)
CCC1(C)C(=O)N(Cl)C(=O)N1Cl (stereo not given),inactive,–
C=CC(=O)OCCCCCCOC(=O)C=C,–,9.96 µM (active)
C=CC(=O)NC(C)(C)C,inactive,–
CCCCCCCCC(CO)CCCCCC (stereo not given),inactive,–
CC=C(C)C(C)=O,inactive,–
CC(C)c1cccc(C(C)C)c1N,inactive,–
O=C(Cl)c1c(Cl)c(Cl)c(C(=O)Cl)c(Cl)c1Cl,inactive,–
CC=C(C)C=CC=C(C)C,inactive,–
Cc1c(O)cccc1O,inactive,–
CC1=CC=C(C(C)C)CC1,inactive,–
C=CC(=O)OCCCCCCCC(C)C,inactive,–
O=C1CCCCCCCCCCCN1,inactive,–
CCCC(C)C(=O)OCC (stereo not given),inactive,–

SMILES,outcome,AC50
CC(C)C(=O)OCCc1ccccc1,inactive,–
CC(C)CCCCCOC(=O)CS,inactive,–
CC(Cl)COP(=O)(OCC(C)Cl)OCC(C)Cl (stereo not given),inactive,–
Nc1ccc(C(=O)O)cc1,inactive,–
CCNc1nc(NC(C)(C)C)nc(OC)n1,inactive,–
CCOC(=O)C1=NOC(c2ccccc2)(c2ccccc2)C1,inactive,–
C1CNCCN1,inactive,–
CCc1cccc(C)c1N(C(=O)CS(=O)(=O)O)C(C)COC (stereo not given),inactive,–
COc1ccc(C(=O)c2ccccc2)c(O)c1,inactive,–
Nc1nc(N)nc(-c2ccccc2)n1,inactive,–
C=CC(=O)NCOCCCC,inactive,–
C=C(C)C(=O)OCCCCCCCCCCCC,inactive,–
Oc1ccc(/C=C/c2cc(O)cc(O)c2)cc1,–,9.4 µM (active)
Oc1c(Cl)cc(Cl)c(Cl)c1Cl,–,27.9 µM (active)
Cc1ccc([N+](=O)[O-])cc1N,inactive,–
CCCCCCC=O,inactive,–
CCCCCCOC(=O)CCCCC(=O)OCCCCCC,inactive,–
c1ccc(Nc2cccc3ccccc23)cc1,–,26.1 µM (active) and 21.6 µM (active)
O=C(O)C(F)(F)C(F)(F)C(F)(F)C(F)(F)C(=O)O,inactive,–
Nc1cccc(N)n1,inactive,–
